Assay outcomes as filed in PubChem BioAssay.
Hits are enriched below; roughly 1.1% of the tested compounds scored in any of these assays.
PrPC TRFRET = inhibitors of human cell surface prion protein PrPC. P04156. TR-FRET read-out. inhibition, % at 13.8 µM. 370,000 tested, 0.43% active. AID 720596; in the data active means inhibition above about 24%; further: 0% = median of the test wells and 100% = reference compound wells
BJeLR lethal = BJeLR cell viability loss. 300,000 tested, 0.17% active. inhibition, % (concentration not given with the values). BJeLR (HRASV12) viability, CellTiter-Glo ATP luminescence, 48 h; in the data active means inhibition above about 50%
PrP UTR inh = suppresses PrP 5' UTR mRNA reporter expression | cell-based PrP 5' UTR mRNA reporter, plate reader | inhibition, % (concentration not given with the values) | 340,000 tested, 0.35% active | AID 488862; in the data active means inhibition above about 52%; further: 0 = median of the neutral control wells
MazF activator = MazEF (E. coli) toxin RNase activation | P0AE70 | FAM/BHQ RNA-DNA oligo cleavage fluorescence, 5 h | activation, % at 20 µM | 350,000 tested, 0.32% active; in the data active means activation above about 50%
PrPC TRFRET cf = cell surface PrPC inhibition, TR-FRET confirmation; shares compounds with PrPC TRFRET; inhibition, % at 13.8 µM; 1,500 tested, 65% active; AID 743200; cell surface PrPC level; in the data active means inhibition above about 25%
LD9 cytotox = counter-screen for PrPc inhibitors: cytotoxicity in LD9 cells | shares compounds with PrPC TRFRET | luminescence viability | inhibition, % at 13.8 µM | 1,500 tested, 29% active | AID 743201; in the data active means inhibition above about 9.5%
Numbers without * were called inactive; . = no result shown.

SMILES	PrPC TRFRET	BJeLR lethal	PrP UTR inh	MazF activator	PrPC TRFRET cf	LD9 cytotox
CC1CC(C)CC(C)C(O)C(C#N)=CC=CCC(C2CCCC2C(=O)O)OC(=O)CC(O)C(C)C1 (stereo not drawn)	87*	.	51	4	98*	51*
Cc1cccc(CC(=O)NCCn2c(C)cc3ccccc32)c1	27*	12	-28	5	8	-4
O=C(Nc1ccc(F)cc1)OCc1cn(Cc2ccc(F)c(F)c2)nn1	6	.	.	.	.	.
COc1ccc(N2CCN(CCCNC(=O)C3CCC(CNc4nc(=S)[nH]c5ccccc45)CC3)CC2)cc1 (stereo not drawn)	33*	0	1	7	28*	14*
O=C1C(Cl)=C(Nc2ccc3cn[nH]c3c2)C(=O)c2ccccc21	71*	87*	.	16	22	98*
O=c1c2ccccc2nc2n1C(CSCc1ccc(Cl)cc1)CS2 (stereo not drawn)	26*	4	-12	5	18	14*
O=C1C(=O)c2cccnc2-c2ncccc21	31*	.	.	.	62*	99*
O=C(Nc1ccc2c(c1)OCO2)c1cc(C2CCCN(C(=O)C3CCCCC3)C2)on1 (stereo not drawn)	33*	.	.	.	24	-4
Cc1cc(N2CCN(C)CC2)nc2ccc(NC(=O)CCC(=O)NCCC3=CCCCC3)cc12	38*	.	-13	-2	-1	3
CCOC(=O)Cc1csc(NC(=O)c2cc3c(s2)CCCC3)n1	30*	9	-33	2	25*	-5
O=C(c1cc(C2CC2)nc2ccc(Br)cc12)N1N=C(C(F)F)CC1(O)C(F)F (stereo not drawn)	31*	1	-21	-7	21	1
O=C(Nc1ccc(F)cc1F)C1CCCN1S(=O)(=O)c1cccnc1 (stereo not drawn)	-7	.	.	.	.	.
COCc1c(C(=O)N2CCc3ccccc32)oc2ccccc12	26*	3	-15	11	3	-4
Cc1cc(C(=O)NNc2ccc(Cl)cc2)no1	31*	-1	-63	6	33*	-2
CC1CCN(C(=O)CSc2nnc(CSc3ncccn3)n2C)CC1	25*	3	-22	4	7	-2
CCOc1ccc(C(C)=O)cc1CSC(=N)N	3	7	-17	-6	.	.
CCS(=O)(=O)N(C)C[C@@H]1OCc2ccccc2-c2c(n(C)c3ccccc23)C(=O)N([C@H](C)CO)C[C@@H]1C	-6	.	.	.	.	.
Cc1cc(NC(=O)C(C)Sc2nc(-c3cccs3)nc3ccccc23)no1 (stereo not drawn)	43*	.	-16	19	102*	-4
COc1cccc(/C=C/C(=O)NNC(=O)CCN2CCN(Cc3ccccc3)CC2)c1	-4	3	-17	-2	.	.
CC(C)(C)c1ccc(C(=O)Nc2ccc(Cl)cc2)cc1	-2	3	-147	-5	.	.
CCOC(=O)[C@]12CCCCC/C=C\1N(CCc1ccc(Cl)cc1)C(=O)[C@H]2CC(=O)NCCCCc1ccccc1	1	.	.	.	.	.
Cc1cc2ccccc2n1CCNC(=O)C(C)Oc1ccccc1 (stereo not drawn)	41*	10	-1	-35	30*	-4
CC(C)C(c1nnnn1Cc1ccco1)N1CCN(C2CCCC2)CC1 (stereo not drawn)	-2	12	-7	-2	.	.
O=C(C(=O)N1CCC(CNS(=O)(=O)c2ccc(OC(F)(F)F)cc2)CC1)c1cc2ccccc2o1	-4	.	.	.	.	.
CC(C)c1nc(SCC(=O)Nc2nc3c(s2)CCCC3)c2ccccc2n1	60*	0	-9	-4	75*	-1
SMILES	PrPC TRFRET	BJeLR lethal	PrP UTR inh	MazF activator	PrPC TRFRET cf	LD9 cytotox
CN=C(Nc1cccc(Cl)c1)SC1CC(=O)N(c2ccc(OC)cc2)C1=O (stereo not drawn)	30*	-1	-19	7	2	-2
S=c1nc[nH]c2c1[nH]c1ccc(Cl)cc12	43*	9	-15	0	131*	7
COc1ccc(Cn2c(-c3ccccc3C)nc3c(c(=O)c4ccccc4n3C)c2=O)cc1	53*	6	-24	67*	9	-1
CCOC(=O)[C@]12CCCC=C1N(Cc1ccc(OC)cc1)C(=O)[C@@H]2CC(=O)NCCCOC	-5	.	.	.	.	.
Nc1ccc2nc(-c3ccc(-c4nc5ccc(N)cc5[nH]4)cc3)[nH]c2c1	26*	4	.	-7	25*	1
CC(=O)N(Cc1cc(=O)[nH]c2ccccc12)c1ccccc1	3	-2	-1	-6	.	.
Cn1cc(-c2cccc3[nH]cc(-c4ccccc4)c23)c2ccccc21	-2	.	.	.	.	.
CCOC(=O)CC[C@@H]1CC[C@]2(CCCN(S(=O)(=O)C3CCCCC3)C2)O1	8	.	.	.	.	.
O=C(O)c1cc(O)c2c(c1)[C@H]([C@H]1c3cc(C(=O)O)cc(O)c3C(=O)c3c(O[C@@H]4O[C@H](CO)[C@@H](O)[C@H](O)[C@H]4O)cccc31)c1cccc(OC3O[C@H](CO)[C@@H](O)[C@H](O)[C@H]3O)c1C2=O (stereo partly drawn)	91*	-15	-14	-11	12	0
O=[N+]([O-])c1ccc(N2CCN(CC3CCCCC3)CC2)cc1	51*	-6	-20	6	-6	5
CCCCNC(=O)CSc1nc(CCC)nc2ccccc12	46*	8	-14	4	59*	-6
CC(C)(C)OC(=O)N1CC=C2C(C#N)=C(N)C(C#N)(C#N)C(c3cccs3)C2C1 (stereo not drawn)	4	-9	-57	10	.	.
COC(=O)[C@]12C[C@H](CC(=O)NCc3cccc(C(F)(F)F)c3)C(=O)N(Cc3ccccc3)C1=C[C@H](COCc1ccccc1)O[C@@H]2C	-9	.	.	.	.	.
